Test results taken from the supplement of paper PMC12350171.
Counter-ions that a name gives are not always drawn. Values without a mark were called inactive.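 How the source made its calls: active = AUC significantly below DMSO controls by Student t-fit with adjusted P under 0.01; inactive = not significantly reduced.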

Test system: Haemophilus parainfluenzae
Assay: growth AUC normalised to DMSO control (fraction of control); higher = less growth inhibition, active = hit call of the paper
Conditions: 20 µM
Summary of the method: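 After two anaerobic passages, pathogens were added at a starting OD578 of 0.01 to pre-reduced mGAM plates holding compound at 20 μM with 1% DMSO; hemin and NAD were supplemented for Haemophilus parainfluenzae. Sealed with breathable membranes, plates were read at OD578 hourly for 24 h, in three biological replicates. The trapezoidal rule, applied up to the exponential-to-stationary transition, gave the growth-curve AUC, which was normalised to DMSO controls on the same plate.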

Row | SMILES | growth AUC normalised to DMSO control
1 | CC(CCc1ccccc1)NCC(O)c1ccc(O)c(C(N)=O)c1 (centres undefined) [Labetalol hydrochloride] | 0.954
2 | CN1CCC(=C2c3ccccc3Sc3ccccc32)CC1 [Pimethixene maleate] | 0.908
3 | CC1COc2c(N3CCN(C)CC3)c(F)cc3c(=O)c(C(=O)O)cn1c23 (centres undefined) [Ofloxacin] | 0.0492 (active)
4 | CCn1cc(C(=O)O)c(=O)c2cc(F)c(N3CCNC(C)C3)c(F)c21 (centres undefined) [Lomefloxacin hydrochloride] | 0.04 (active)
5 | O=C1O[C@H]([C@@H](O)CO)C(O)=C1O [Ascorbic acid] | 1.06
6 | CN1CCC(OC(c2ccccc2)c2ccccc2)CC1 [Diphenylpyraline hydrochloride] | 0.996
7 | Cc1cnc(NC(=O)C2=C(O)c3ccccc3S(=O)(=O)N2C)s1 [Meloxicam] | 0.968
8 | CN1CCC(=C2c3ccccc3C=Cc3ccccc32)CC1 [Cyproheptadine hydrochloride] | 0.921
9 | NS(=O)(=O)c1cc2c(cc1Cl)NCNS2(=O)=O [Hydrochlorothiazide] | 0.967
10 | C[C@H](CCC(=O)O)[C@H]1CC[C@H]2[C@@H]3[C@H](O)C[C@@H]4C[C@H](O)CC[C@]4(C)[C@H]3CC[C@]12C [Chenodiol] | 0.95
11 | CC(=O)Oc1ccccc1C(=O)Oc1ccccc1C(=O)O [Acetylsalicylsalicylic acid] | 0.885
12 | Clc1ccc(CCC(Cn2ccnc2)Sc2c(Cl)cccc2Cl)cc1 (centres undefined) [Butoconazole nitrate] | 0.97
13 | C[C@@H]1C[C@H]2[C@@H]3C[C@H](F)C4=CC(=O)C=C[C@]4(C)[C@@]3(F)[C@@H](O)C[C@]2(C)[C@@]1(O)C(=O)CO [Flumethasone] | 1
14 | C[n+]1ccccc1/C=N/O [Pralidoxime chloride] | 0.915
15 | CC(C(=O)O)c1ccc(-c2ccccc2)c(F)c1 (centres undefined) [Flurbiprofen] | 0.943
16 | CCc1cccc(CC)c1NC(=O)CN(CC(=O)O)CC(=O)O [Etifenin] | 1.01
17 | O=C(OCCOCCO)c1ccccc1Nc1cccc(C(F)(F)F)c1 [Etofenamate] | 0.992
18 | CCCCCN(C)CCC(O)(P(=O)(O)O)P(=O)(O)O [Ibandronate sodium] | 0.995
19 | C[N+]1(C)CCC(=C(c2ccccc2)c2ccccc2)CC1 [Diphemanil methylsulfate] | 0.949
20 | C/C(=C(\CCOP(=O)(O)O)SC(=O)c1ccccc1)N(C=O)Cc1cnc(C)nc1N [Benfotiamine] | 0.999

Row | SMILES | growth AUC normalised to DMSO control
21 | O=C(NC(Cc1cc(=O)[nH]c2ccccc12)C(=O)O)c1ccc(Cl)cc1 (centres undefined) [Rebamipide] | 1.01
22 | CN1CCCN=C1/C=C/c1cccc(O)c1 [Oxantel pamoate] | 0.916
23 | CC(C)(C)NC(=O)[C@@H]1C[C@@H]2CCCC[C@@H]2CN1C[C@@H](O)[C@H](Cc1ccccc1)NC(=O)[C@H](CC(N)=O)NC(=O)c1ccc2ccccc2n1 [Saquinavir mesylate] | 1.63
24 | CC(C)NC[C@@H](O)COc1cccc2ccccc12 [(R) Propranolol hydrochloride] | 0.99
25 | CCCCCCCCNC(C)C(O)c1ccc(SC(C)C)cc1 (centres undefined) [Suloctidil] | 0.986
26 | Cc1cc(C)nc(NS(=O)(=O)c2ccc(N)cc2)n1 [Sulfamethazine sodium salt] | 0.999
27 | CCCCC1(COC(=O)CCC(=O)O)C(=O)N(c2ccccc2)N(c2ccccc2)C1=O [Suxibuzone] | 0.995
28 | CN(C)CCN(Cc1ccc(Cl)cc1)c1ccccn1 [Chloropyramine hydrochloride] | 1.03
29 | CCCc1cc(C(N)=S)ccn1 [Prothionamide] | 1.04
30 | CC(=O)CC(c1ccc([N+](=O)[O-])cc1)c1c(O)c2ccccc2oc1=O (centres undefined) [Acenocoumarol] | 0.992
31 | NCCCCCC(=O)O [Aminocaproic acid] | 1.1
32 | CCN(CC)CC(=O)Nc1c(C)cccc1C [Lidocaine hydrochloride] | 1.02
33 | Nc1ccc(S(N)(=O)=O)cc1 [Sulfanilamide] | 0.997
34 | CCN1C(=O)NC(c2ccccc2)C1=O (centres undefined) [Ethotoin] | 1.01
35 | O=c1[nH]cc(F)c(=O)[nH]1 [5-fluorouracil] | 0.654 (active)
36 | COc1ccccc1OCC(O)CN1CCN(CC(=O)Nc2c(C)cccc2C)CC1 (centres undefined) [Ranolazine] | 1.03
37 | CC(=O)OC(C)C[N+](C)(C)C (centres undefined) [Methacholine chloride] | 0.979
38 | CCOc1ccc2ccccc2c1C(=O)N[C@@H]1C(=O)N2[C@@H]1SC(C)(C)[C@@H]2C(=O)O [Nafcillin sodium salt monohydrate] | 0.899
39 | COc1ccc(-c2cc(=O)c3c(O)cc(O[C@@H]4O[C@H](CO[C@@H]5O[C@@H](C)[C@H](O)[C@@H](O)[C@H]5O)[C@@H](O)[C@H](O)[C@H]4O)cc3o2)cc1O [Diosmin] | 0.784
